Records with an inconclusive call do not appear. Values without a mark were called inactive. Calls follow the shape of the full dose curve.
% is scaled to controls: 0 for no effect and ±100 for the full control effect.

A short description of the experiment: qHTS assay to identify small molecule agonists of the endoplasmic reticulum stress response signaling pathway - cell viability counter screen (AID 1159517). Also: nearly all actives have a fitted effect of over 50% in size. The note with it: ESRE-bla HeLa viability, CellTiter-Glo luminescence, 5 h; series mostly up to 61 µM; activity change, negative = cytotoxicity: at the top concentration. The text has this: U.S. Tox21 Program National Center for Advancing Translational Sciences [NCATS] NIH Chemical Genomics Center [NCGC] U.S. Environmental Protection Agency [EPA] National Institutes of Environmental Health Sciences [NIEHS] National Toxicology Program [NTP] U.S. Food and Drug Administration [FDA] Tox21 Assay Overview: Endoplasmic Reticulum (ER) plays an important role in cellular signaling, protein folding/maturation, stress response, lipid biosynthesis, calcium storage and release etc. Under stress conditions, proteins in ER misfold or unfold, and leading to the expression of ER stress responsive genes. ER stress has been associated with a variety of pathophysiological conditions such as cancer, inflammation, neurodegenerative diseases, diabetes, ischemic heart disease etc. To identify the compounds that induce ER stress response, an ER stress reporter cell line, CellSensor ESRE-bla HeLa (Life Technologies, Carlsbad, CA) containing a beta-lactamase reporter gene under control of the Endoplasmic reticulum Stress Response Element (ESRE) was used to screen Tox21 10K compound library. The cytotoxicity of the Tox21 compound library against the ESRE-bla HeLa cell line was tested in parallel by measuring cell viability using the CellTiter-Glo assay in the same wells.
Tox21 Assay Protocol Summary: ESRE-bla HeLa cells were dispensed at 1,500 cells/6 uL of assay medium per well into black wall/clear-bottom 1536-well plates using a Multidrop Combi (ThermoFisher Scientific, Waltham, MA) dispenser. After the assay plates were incubated at 37 C and 5% CO2 for an overnight, 23 nL of compounds dissolved in DMSO, positive controls or DMSO only was transferred to the assay plate by a Pintool station (Kalypsys, San Diego, CA). The assay plates were incubated at 37 C and 5% CO2 for 5 hr. One uL of LiveBLAzer B/G FRET substrate (Life Technologies) was added using a FRD (Flying Reagent Dispenser, Aurora Discovery, San Diego, CA) and the plates were incubated at room temperature for 2 hr. Fluorescence intensity (405 nm excitation, 460 nm and 530 nm emissions) was measured using an Envision plate reader (PerkinElmer, Shelton, CT). For cytotoxicity, 4 ul/well of CellTiter-Glo reagent was added into the assay plates using an FRD. After 30 min incubation at room temperature, the luminescence intensity was measured using a ViewLux plate reader (PerkinElmer).
A general note: qHTS replaces the single test concentration by a dilution series.
Consider `CCc1c2c(nc3ccc(OC(=O)N4CCC(N5CCCCC5)CC4)cc13)-c1cc3c(c(=O)n1C2)COC(=O)[C@]3(O)CC`, for which the “activity change, negative = cytotoxicity” value is 10%.
To `CC1CN(c2cc3c(cc2F)c(=O)c(C(=O)O)cn3-c2ccc(F)cc2F)CCN1` (stereo not given) belongs 10.1% [at 6.95 µM]; to `CCCCC(=O)O[C@]1(C(=O)CO)[C@@H](C)C[C@H]2[C@@H]3CCC4=CC(=O)C=C[C@]4(C)[C@@]3(F)[C@@H](O)C[C@@]21C`, -3.72%; to `CC(=O)Nc1ccc(N)cc1`, 10.3% [at 78.8 µM].
As to `C[N+](C)(C)CCOC(N)=O`, the “activity change, negative = cytotoxicity” value is 7.42%.
Take `CCCCCCOC(=O)CCCCCCCC(=O)OCCCCCC`: the “activity change, negative = cytotoxicity” value was 15.4%.
With `CCCOC(=O)c1ccc(C(=O)OCCC)nc1`, the “activity change, negative = cytotoxicity” value was 0.386%.
Regarding `NC(=O)Nc1ccc(Cl)c(Cl)c1`, the “activity change, negative = cytotoxicity” value was -8.98%.
Take `CCCOC(=O)c1ccc(N)cc1`: the “activity change, negative = cytotoxicity” value is 3.29%.
On to `CC1CC(=O)NN=C1c1ccc(NCC(C)(C)NCC(O)COc2cc(Cl)ccc2C#N)cc1` (stereo not given), for which the “activity change, negative = cytotoxicity” value was 8.44%.
On to `CC1CC(O)CC(C)(C)C1` (stereo not given), for which the “activity change, negative = cytotoxicity” value is -5.51%.
As for `Oc1ccc(Nc2ccccc2)cc1`, the “activity change, negative = cytotoxicity” value was 3.74%.
Take `CC(C)OCC1CO1` (stereo not given): the “activity change, negative = cytotoxicity” value was -8.68%.
Regarding `Cc1cc(O)c2c(O)c3c(O)cccc3cc2c1`, the “activity change, negative = cytotoxicity” value was -4.4%.
Regarding `O=C(CCCN1CCC(O)(c2ccc(Br)cc2)CC1)c1ccc(F)cc1`, the “activity change, negative = cytotoxicity” value was -19.6%.
`CC(C)CCCCCOC(=O)CCCCC(=O)OCCCCCC(C)C`: the “activity change, negative = cytotoxicity” value was -6.79%.
Take `c1cc[c]([Bi]([c]2ccccc2)[c]2ccccc2)cc1`: the “activity change, negative = cytotoxicity” value was -6.61%.
In the case of `CC(CCc1ccc2c(c1)OCO2)NN` (stereo not given), the “activity change, negative = cytotoxicity” value was 1.91%.
On to `CCCCCCCCCCCC[N+](C)(C)CCCS(=O)(=O)[O-]`, for which the “activity change, negative = cytotoxicity” value was -19% [at 78.8 µM].
To `CN1CCN(CCCN2c3ccccc3Sc3ccc(S(=O)(=O)N(C)C)cc32)CC1` belongs -2.85%; to `Nc1ccc(C(=O)OCCCOC(=O)c2ccc(N)cc2)cc1`, 3.53%.
The result for `O=C(O)Cc1ccc(-c2ccccc2)cc1` reads 0.713%.
For `CC1=C(C=O)C(C)(C)CCC1`, the “activity change, negative = cytotoxicity” value was 6.19%.
Turning to `C/C=C(\C)C(=O)OCCC(C)CCC=C(C)C` (stereo not given), the “activity change, negative = cytotoxicity” value was 10.5%.
As for `CCCCCCCCCCCCCCC[C@H](O)[C@@H](N)CO`, the “activity change, negative = cytotoxicity” value was -0.952%.
As for `CNC(=O)N(c1ccccc1)c1ccccc1`, the “activity change, negative = cytotoxicity” value is 10.4% [at 78.8 µM].
Regarding `CCCCCCCC/C=C\CCCCCCCC(=O)OC(CO)CO`, the “activity change, negative = cytotoxicity” value was -0.0897%.
To `CCOC(=N)CC(=O)OCC` belongs -6.06%.
For the molecule `O=C(CCC1CCN(Cc2ccccc2)CC1)c1ccc2c(c1)NCCCC2`, the “activity change, negative = cytotoxicity” value is 4.5%.
Turning to `COCc1c(C(C)C)nc(C(C)C)c(/C=C/[C@@H](O)C[C@@H](O)CC(=O)O)c1-c1ccc(F)cc1`, the “activity change, negative = cytotoxicity” value is 1.26%.
To `Cc1cc2nc3ccc(=[N+](C)C)cc-3sc2cc1N` belongs 8.51%.
As to `CCCCCCCC/C=C\CCCCCCCC(=O)OC`, the “activity change, negative = cytotoxicity” value is 9.17%.
Regarding `OCCSc1ccccc1`, the “activity change, negative = cytotoxicity” value is -6.67%.
Turning to `CCCC1C(CC)=CC(CC)=CN1c1ccccc1` (stereo not given), the “activity change, negative = cytotoxicity” value was -4.4%.
With `C[C@]12CCC(=O)C=C1C=C[C@@H]1[C@@H]2CC[C@@]2(C)[C@H]1CC[C@@]21CCC(=O)O1`, the “activity change, negative = cytotoxicity” value was 11.5%.
`Cc1cnc(C)c(C)n1`: the “activity change, negative = cytotoxicity” value was 7.54% [at 78.8 µM].
`CCC(C(=O)OCCOCCN(CC)CC)c1ccccc1` (stereo not given): the “activity change, negative = cytotoxicity” value is -18%.
For the molecule `N#C/C(=C1/SC[C@@H](c2ccc(Cl)cc2Cl)S1)n1ccnc1`, the “activity change, negative = cytotoxicity” value was -13.5%.
To `CC(=O)[C@H]1CC[C@H]2[C@@H]3C[C@H](C)C4=CC(=O)CC[C@]4(C)[C@H]3[C@@H](O)C[C@]12C` belongs 1.62%; to `O=C(N[C@@H](c1ccccc1)[C@@H]1CCCCN1)c1cccc(C(F)(F)F)c1Cl`, -25.3%.

For the origin of these results see PubChem BioAssay (Tox21).
